# Bioassay records deposited in PubChem by National Center for Advancing Translational Sciences (NCATS).
# DT40 TDP1 no CPT = qHTS for Inhibitors of human tyrosyl-DNA phosphodiesterase 1 (TDP1): qHTS in cells in absence of CPT. DT40 Tdp1-/- hTDP1 cells, no CPT, ATP luminescence, 48 h. Potency, µM (series often up to 46.2 µM), for the others: at the top dose activity change, negative = growth inhibition, hits mostly inhibitors. actives 15% (n = 420,000); also: potency is read from the fitted curve at half-maximal effect; nearly all actives have a fitted effect of over 55% in size
#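 A cellular qHTS used chicken DT40 cells lacking endogenous Tdp1 but carrying stably transfected human TDP1. Compounds were applied without camptothecin, and cell growth kinetics were judged by ATP-dependent luminescence after ≥48 hr.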
# IL-1B inflam inh = inflammasome signaling inhibition, IL-1 beta readout; activity change, % at 57.5 µM; AID 743279; THP-1 LPS/ATP IL-1B secretion, AlphaLISA, 16 h; hits give low values; actives 4.7% (n = 360,000); in the data active = activity change below about -50%; inconclusive = mostly about -30% to -49%
#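 THP-1 cells pretreated 1 hr with compounds (up to 57.5 uM final), then stimulated with LPS (250 ng/mL final) plus ATP (1.25 mM final); secreted IL-1B measured by AlphaLISA after 16 hr, decreased signal indicating inhibition.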
# ALOX12 inh = inhibitors of human 12S-lipoxygenase ALOX12; P18054; purified 12hLO, xylenol orange hydroperoxide absorbance; Potency, µM (series often up to 108 µM), inactives show at the highest dose activity change, negative = inhibition, most hits filed as inhibitors; actives 1.1% (n = 580,000); AID 1671190; also: potency is read from the fitted curve at half-maximal effect
# Target sequence (P18054 whole entry, looked up): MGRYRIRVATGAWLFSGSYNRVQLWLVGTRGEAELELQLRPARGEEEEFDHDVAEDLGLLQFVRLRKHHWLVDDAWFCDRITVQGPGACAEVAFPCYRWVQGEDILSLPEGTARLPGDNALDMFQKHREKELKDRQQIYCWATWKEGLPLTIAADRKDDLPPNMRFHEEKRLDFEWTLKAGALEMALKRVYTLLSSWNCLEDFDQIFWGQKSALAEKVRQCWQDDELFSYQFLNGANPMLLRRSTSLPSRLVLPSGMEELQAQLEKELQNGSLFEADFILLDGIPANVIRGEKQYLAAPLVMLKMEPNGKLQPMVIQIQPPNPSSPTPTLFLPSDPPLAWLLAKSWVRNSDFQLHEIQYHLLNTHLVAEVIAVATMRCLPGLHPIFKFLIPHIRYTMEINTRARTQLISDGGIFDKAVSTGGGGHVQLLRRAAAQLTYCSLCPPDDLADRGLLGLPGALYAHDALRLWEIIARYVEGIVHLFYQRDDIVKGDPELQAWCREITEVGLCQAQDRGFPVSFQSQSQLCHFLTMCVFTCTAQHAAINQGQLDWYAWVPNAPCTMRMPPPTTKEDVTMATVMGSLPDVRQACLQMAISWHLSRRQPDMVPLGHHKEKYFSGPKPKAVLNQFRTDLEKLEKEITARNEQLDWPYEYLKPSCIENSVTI
#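 Purified human 12hLO (150 nM final) in 25 mM Hepes, 0.01% Triton X-100, pH 7.0 was preincubated 15 min at room temperature with compound. Then 40 uM arachidonic acid was added, 30 min. Hydroperoxide was read by Fe-XO absorbance ratio 573/405 nm.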
# DT40 TDP1 CPT = growth inhibition of DT40 Tdp1-/-;hTDP1 cells with camptothecin (screen for TDP1 inhibitors); chicken DT40 Tdp1-/-;hTDP1 cells + 20 nM CPT, ATP luminescence, 48 h; Potency, µM (highest dose often 46.2 µM), without a hit: at the top dose activity change, negative = growth inhibition, usual class: inhibitors; actives 12% (n = 420,000); also: potency is read from the fitted curve at half-maximal effect; nearly all actives have a fitted effect of over 55% in size
#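 Chicken DT40 Tdp1-/- cells complemented with human TDP1, 400 cells/well, exposed to compounds plus 20 nM camptothecin for at least 48 h at 37 C; viability read as ATP content by CellTiter-Glo luminescence.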
# HT1080-NT tox = kills 2HG-producing HT-1080-NT fibrosarcoma cells; HT-1080-NT fibrosarcoma viability, CellTiter-Glo ATP luminescence, 48 h; Potency, µM (titrated, usually from 46.1 µM), for inactives: top-dose activity, negative = less viability, usual class: cytotoxic; actives 1.6% (n = 360,000); AID 686970;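 also: NT is the 2HG producing partner of a matched IDH1 knockdown line; potency is read from the fitted curve at half-maximal effect; 0% = DMSO-treated cells and -100% = media-only wells without cells; nearly all actives have a fitted effect of over 55% in size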
#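 750 cells/well, RPMI + 5% FBS; 2 h settle, compound pin-transfer, 48 h at 37 degrees C. CellTiter-Glo 10 min RT, luminescence. Normalized to DMSO and media-only wells.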
# HT1080 IDH1KD tx = HT-1080 IDH1 knockdown cell toxicity (counter line); Potency, µM (series often up to 46.1 µM), for the others: at the top dose activity, negative = toxicity, usual class: cytotoxic; HT-1080 IDH1 knockdown viability, ATP luminescence, 48 h; actives 2% (n = 360,000);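 also: potency is read from the fitted curve at half-maximal effect; 0% = DMSO wells and -100% = cell-free medium wells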
#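 Cytotoxicity counter-line: IDH1KD HT-1080, 48 h, CellTiter-Glo. Curves classed by r2, magnitude and activity.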
# * marks the source's active call; other numbers are inactive results; i = inactive; u = inconclusive; x = not tested or not shown; [ ] = remark or other dose. This is one part of a sample in which hits are shown more often than they occur. Unless noted, calls follow the shape of the dose curve; as a rule, active = well fitted curve in the direction sought with a large enough effect; inconclusive = small, poorly fitted or top-dose-only effect, or another doubt; inactive = no such curve, though single readings can be large; an effect the other way counts as inactive or inconclusive. Unless noted, % is scaled to controls: 0 for no effect and ±100 for the full control effect.
SMILES,DT40 TDP1 no CPT,IL-1B inflam inh,ALOX12 inh,DT40 TDP1 CPT,HT1080-NT tox,HT1080 IDH1KD tx
Cc1coc2c(C)c3oc(=O)c(CCC(=O)NCCc4ccccc4)c(C)c3cc12,16.4µM*,x,-13.8%,13µM*,x,x
COc1ccc(NC(=O)NC[C@H]2O[C@@H]3C[C@@H](CC(=O)N4CCC(F)(F)C4)O[C@@H]3[C@@H]2O)cc1,x,x,49.6%,x,x,x
Cc1ccc(N2CCC(NC(=O)c3cc(F)cc(F)c3)C2=O)cc1 (stereo unspecified),x,x,7.0%,x,x,x
CCc1ccc(NC(=O)CSc2nc3ccccc3c(=O)n2CCCC(=O)N2CCCC2)cc1,u,19.9,2.3%,14.6µM*,-17.2%,-18.5%
Cc1c(C(=O)N2CCOCC2)c(S(=O)(=O)NCCc2ccc(Cl)cc2)c(C)n1C,x,x,7.0%,x,x,x
O=C(CCCCN1CCCCC1)c1ccc2c(c1)Cc1ccccc1-2,20.6µM*,-4.5,-7.6%,u,-29.6%,0.4%
COc1ccc(N(CC(=O)Nc2ccc3c(c2)OCO3)S(C)(=O)=O)c(OC)c1,-0.1%,0.7,0.0%,-22.2%,-6.1%,-7.4%
Cc1sc2ncnc(N/N=C/c3cccc(O)c3)c2c1C,-22.0%,-19.5,-7.4%,2.2%,u,u
O=C1C[C@H]2CC[C@@H](CN1)N2C(=O)c1sc2cccc(F)c2c1Cl,x,x,2.4%,x,x,x
O=C(CSc1cccc[n+]1[O-])Nc1ccccc1Oc1ccccc1,1.46µM*,-102.2*,1.4%,0.92µM*,8.2µM*,6.51µM*
Cc1ccc(SCCNC(=S)Nc2cccc(Cl)c2C)cc1,x,x,31.6µM*,x,x,x
CN1C(C(=O)NCCc2cccs2)CC2Cn3c(nc4cc5ccccc5cc43)C21 (stereo unspecified),u,15.8,-5.9%,-23.2%,0.4%,-0.9%
COc1ccc(OCC2c3cc(OC)c(OC)cc3CCN2C(=O)COc2ccc(Cl)cc2Cl)cc1 (stereo unspecified),16.4µM*,x,-25.3%,u,x,x
O=C(C1=C[C@H](c2csc3ccccc23)C[C@H](OCCCCO)O1)N1CCN(Cc2ccc3c(c2)OCO3)CC1,u,-54.2*,u,u,-28.9%,u
CCOc1ccc(S(=O)(=O)Nc2cccc(-c3ccc(N4CCCC4)nn3)c2)cc1,u,x,u,7.31µM*,x,x
COc1ccc(NC(=O)COc2cccc3c2CCN(C)C3=O)c(OC)c1,u,0.0,i,13µM*,-1.5%,-0.1%
c1ccc(-c2ncc(CSc3nncn3-c3ccccc3)s2)cc1,18.4µM*,0.0,0.0%,u,2.2%,-1.1%
O=C1c2ccccc2S(=O)(=O)c2cc(N3CCN(C(=O)c4ccccc4)CC3)ccc21,20.6µM*,-67.2*,-1.1%,14.6µM*,2.9%,1.0%
COc1ccc(CN2CCn3c(nnc3-c3ccccc3)C2)cc1,x,x,-0.4%[6.33 µM],x,x,x
CC(=O)Nc1cccc(-c2ccnc3c2CC(C)(C(=O)Nc2ccccc2)O3)c1 (stereo unspecified),u,-21.6,-0.3%,-29.6%,-14.2%,0.0%
CC(C)(C)OC(=O)N(CCc1ccccc1)Cc1cccc(OCc2cccc(NC(=O)c3ccccc3)c2)c1,18.4µM*,u,-3.7%,23.1µM*,1.1%,0.8%
CCCN(CC1CC1)c1cc2c(c3c1ccn3C)C1CCC2C1 (stereo unspecified),u,31.0,-18.9%,u,u,u
COCCN1C(=O)c2ccccc2C(C(=O)Nc2nc3ccccc3[nH]2)C12CCCCC2 (stereo unspecified),x,x,4.6%,x,x,x
O=C(Nc1ccc(Cl)cc1)C1CCN(S(=O)(=O)c2ccc(Br)s2)CC1,23.1µM*,x,u,u,x,x
CC1CCCCN1c1ncnc2ccccc12 (stereo unspecified),10.3µM*,-25.3,-1.0%,23.1µM*,17.8µM*,1.4%
SMILES,DT40 TDP1 no CPT,IL-1B inflam inh,ALOX12 inh,DT40 TDP1 CPT,HT1080-NT tox,HT1080 IDH1KD tx
Cc1nc2ccc(C(=O)N3CCN(c4ccccc4)CC3)cn2c1N(C)C(=O)CCc1ccccc1,u,13.5,14.6%,u,1.5%,2.7%
COc1ccc(C(=O)CCC(=O)N2CCN(c3cccc(Cl)c3)CC2)cc1,23.1µM*,-28.3,3.8%[57.4 µM],16.4µM*,-11.5%,-2.7%
CC1(C)CC(=O)c2c(nc(SCC(N)=O)c(C#N)c2-c2ccccc2)C1,x,x,-37.0%,x,x,x
COc1ccc(NC(=S)NC(=O)/C=C/c2ccco2)c(OC)c1,u,-15.9,35.5µM*,-56.3%,10.2%,13.5%
CN(Cc1nccn1C)Cc1c(C(=O)N2CCCCC2)nc2sccn12,x,x,92.7%,x,x,x
CCOc1ccc(CCNC(=O)c2ccc(CS(=O)(=O)Cc3ccccc3Cl)o2)cc1OCC,23.1µM*,x,-29.8%,16.4µM*,x,x
O=C(CN1CCOC1=O)N[C@@H]1[C@@H](Cc2ccccc2)[C@H]2OCC[C@@H]12,x,x,59.7%,x,x,x
CCCS(=O)(=O)c1c(S(=O)(=O)CCC)c2ccc(C(N)=O)cn2c1C(=O)OC,14.2%,-3.9,-0.4%,-12.1%,-4.4%,0.8%
CCCNC(=O)c1cc(C2CCCN(C(=O)c3cc(C(C)(C)C)nn3C)C2)on1 (stereo unspecified),u,19.2,2.4%,u,4.7%,1.8%
COc1ccc(-c2[nH]c(-c3ccccc3)nc2SCC(=O)NC2CCCC2)cc1,20.6µM*,u,-4.8%,23.1µM*,-0.6%,-22.7%
Cc1cc(=O)n2c(C(=O)Nc3ccc(C)c(C)c3)c(C(=O)Nc3ccccc3)sc2n1,16.4µM*,-3.5,6.7%,u,11.0%,8.2%
CCn1cnnc1-c1nn(C)c2c1CN(C(=O)c1n[nH]c3c1CCCCCC3)CC2,x,x,77.5%,x,x,x
C#CCn1cc(C=C2C(=O)c3ccccc3C2=O)c2ccccc21,20.6µM*,7.2,-15.8%,23.1µM*,-5.5%,2.8%
